# About 4,300 (8.3%) of roughly 52,000 compounds were called active. No stated cut-off is given here; in the data, active means survival mostly below about 52% (no sharp cut-off); inactive means mostly above about 56%. The sample as a whole holds a higher share of actives than the screen did.
# Test system: DeltatarO mutant
# Test: S. aureus survival, RN4220 and DeltatarO strains – OD600, teichoic acid synthesis inhibitors, primary screen (AID 463173)
# Conditions: S. aureus RN4220 wild type/DeltatarO growth, OD600, 18 h, active compounds read low, screened at 18.75 µg/mL (by protocol)
row,SMILES,survival
1,Cc1cccc(C(=O)Nc2nnc(S(=O)(=O)N3CCOCC3)s2)c1,58% (inactive)
2,O=c1[nH]c2ccc(NCc3ccccc3F)cc2[nH]1,94% (inactive)
3,CCc1ccc(-c2cn3c(n2)sc2cc(C(=O)NCCC4=CCCCC4)ccc23)cc1,70% (inactive)
4,CC1CCN(c2nc3ccccc3nc2SCC(=O)Nc2ccccc2C(C)C)CC1,-1% (active)
5,CNC(=O)CN(C1CCCCC1)S(=O)(=O)c1ccc(C)cc1,75% (inactive)
6,CCOc1ccc(NC(=O)NCc2cccn2Cc2ccccc2)cc1,72% (inactive)
7,Cc1ccc(NC(=O)CCCn2c(=O)c3cccn3c3cccnc32)c(C)c1,87% (inactive)
8,Cc1oc(-c2cccc(Cl)c2)nc1CN1CCC(C(=O)NCCCN2CCN(c3cccc(Cl)c3)CC2)CC1,63% (inactive)
9,CC(C)NC(=O)C1CCN(C(=O)c2cc3sccc3n2Cc2ccc(Cl)cc2)CC1,65% (inactive)
10,Cc1ccc(NC(=O)Cn2c(=O)n(CCc3ccccc3)c(=O)c3c4c(sc32)CCCC4)c(C)c1,92% (inactive)
11,O=C1CC2CCC(CN1)N2S(=O)(=O)c1ccc(C(=O)O)cc1 (centres undefined),93% (inactive)
12,CC(=O)c1ccc(N2CCN(S(=O)(=O)c3cc(-c4onc(C)c4C)ccc3C)CC2)cc1,84% (inactive)
13,CCn1nc(C)c2c(-c3ccccc3)cc(=O)n(C(C)C(=O)NCCC(C)C)c21 (centres undefined),99% (inactive)
14,O=C(Nc1ccc(Cl)cc1)C1CCC(CNS(=O)(=O)c2ccc(Br)s2)CC1 (centres undefined),86% (inactive)
15,COc1ccc(-c2cc(C(F)(F)F)nc(SCCC(=O)N3CCN(C)CC3)n2)cc1,114% (inactive)
16,N#Cc1ccccc1NC(=O)CNCC1CCCO1 (centres undefined),76% (inactive)
17,O=C(Nc1ccccc1)c1cc2sccc2n1Cc1ccccc1,87% (inactive)

row,SMILES,survival
1,COc1ccc(-c2nc(C(=O)Nc3ccc(C(C)=O)cc3)nn2-c2cccc(Cl)c2)cc1,46% (active)
2,COc1ccc(CCNC(=O)CCCn2nc(C)c3sc4ccccc4c3c2=O)cc1OC,83% (inactive)
3,CCOC(=O)c1c(C)oc2ncnc(N3CCN(c4ccccc4)CC3)c12,89% (inactive)
4,COc1ccc(-c2nc(CSCC(=O)NCCc3ccc(C)cc3)c(C)o2)cc1OC,56% (inactive)
5,Cc1ccc(-c2cc(C(=O)N3CCN(S(=O)(=O)c4ccc(Br)s4)CC3)[nH]n2)c(C)c1,70% (inactive)
6,COc1ccc(C)c2sc(N(Cc3cccnc3)C(=O)COc3ccccc3)nc12,85% (inactive)
7,O=C(CSc1nc2ccccc2n1CC(=O)Nc1ccc(F)cc1F)Nc1ccc(F)cc1,89% (inactive)
8,COc1ccc(Cl)cc1NC(=O)CSc1nc2ccccc2nc1N1CCCCC1,27% (active)
9,Cc1ccc(C(=O)Oc2c(S(=O)(=O)c3ccccc3)c(C)nn2-c2ccccc2)cc1,90% (inactive)
10,Cc1cc(Br)ccc1NC(=O)C(NS(=O)(=O)c1cccs1)c1ccccc1 (centres undefined),31% (active)
11,COc1ccc(Cc2nc3ccc(C(=O)NCCc4ccc(Cl)cc4)cc3o2)cc1,75% (inactive)
12,CCCN1C(=O)c2[nH]nc(-c3ccccc3O)c2C1c1ccc(OCc2ccccc2)c(OCC)c1 (centres undefined),40% (active)
13,N#CC(C(=O)c1ccc(F)cc1)c1nc2ccccc2[nH]1 (centres undefined),86% (inactive)
14,Cc1cc(C)nc(NS(=O)(=O)c2ccc(NC(=O)COc3ccc(C(C)(C)C)cc3)cc2)n1,56% (inactive)
15,CC(=O)Nc1c(C(=O)Nc2ccccc2F)oc2ccccc12,119% (inactive)
16,O=C(NCCc1ccccc1)c1ccc2c(c1)N(Cc1ccc(F)cc1Cl)C(=O)CS2,55% (active)
17,CC(=O)Nc1ccc(S(=O)(=O)N2CCC(c3ccncc3)CC2)cc1,-5% (active)

# — PubChem BioAssay AID463173 (ICCB-Longwood Screening Facility, Harvard Medical School, 2010)
